# Compounds with a hit are over-represented: about 19% of the library has one in this group of screens.
# TGFb inhibitor: qHTS for Inhibitors of TGF-b; AID 588855, 2011; 1.2% of 410,000 active; Potency, µM (highest dose often 46.1 µM), without a hit: top-dose activity, negative = inhibition, most hits filed as inhibitors; HepG2 CAGA-GFP TGF-b/SMAD3 reporter, GFP fluorescence, 18 h; TGF-beta stimulated, 500 pg/mL final; note: potency is the fitted concentration of half-maximal effect; % is set by controls: 0 for no effect and ±100 for the full control effect; nearly all actives have a fitted effect of over 65% in size
#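 GFP signal (ex488/em500-530) from TGF-beta-stimulated HEPG2 CAGA-GFP cells, 500 pg/mL final, 18 h at 37 degrees C in DMEM plus 1% FBS, normalized to unstimulated and DMSO-stimulated controls.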
# ASM inhibitor: Inhibitors of Secretory Acid Sphingomyelinase (S-ASM): qHTS. Sphingomyelin phosphodiesterase (Homo sapiens), P17405. placental ASM, HMU-PC fluorogenic substrate, 60 min. Potency, µM (series often up to 57.5 µM), for inactives: at the highest dose activity change, negative = inhibition, most hits filed as inhibitors. 0.006% of 340,000 active; note: potency is the fitted concentration of half-maximal effect
# Target sequence (P17405 47-631 limits assumed): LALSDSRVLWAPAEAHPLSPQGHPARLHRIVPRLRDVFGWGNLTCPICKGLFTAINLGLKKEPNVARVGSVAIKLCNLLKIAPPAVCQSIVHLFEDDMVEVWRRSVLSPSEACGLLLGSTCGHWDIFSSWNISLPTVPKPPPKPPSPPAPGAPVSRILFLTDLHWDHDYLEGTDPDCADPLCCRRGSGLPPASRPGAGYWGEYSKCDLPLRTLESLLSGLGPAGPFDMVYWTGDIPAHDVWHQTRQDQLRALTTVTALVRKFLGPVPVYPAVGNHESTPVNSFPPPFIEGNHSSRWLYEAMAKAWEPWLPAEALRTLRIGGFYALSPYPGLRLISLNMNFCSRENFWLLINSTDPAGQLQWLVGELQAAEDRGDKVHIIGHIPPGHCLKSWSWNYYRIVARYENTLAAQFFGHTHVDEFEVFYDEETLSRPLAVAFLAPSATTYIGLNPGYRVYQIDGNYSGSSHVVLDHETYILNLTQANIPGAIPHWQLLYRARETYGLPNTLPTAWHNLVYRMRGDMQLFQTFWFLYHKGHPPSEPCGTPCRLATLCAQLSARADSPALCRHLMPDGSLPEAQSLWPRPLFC
#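 Human placenta-derived ASM preincubated with compound 10 min at room temperature, then reacted with 9 uM (final) fluorogenic HMU-PC substrate for 60 min at 37 C. Stop solution raises pH to 10; fluorescence read at Ex 386/Em 447 nm.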
# DT40 TDP1 no CPT: qHTS for Inhibitors of human tyrosyl-DNA phosphodiesterase 1 (TDP1): qHTS in cells in absence of CPT. DT40 Tdp1-/- hTDP1 cells, no CPT, ATP luminescence, 48 h. 15% of 420,000 active. Potency, µM (top dose mostly 46.2 µM), without a hit: at the highest dose activity change, negative = growth inhibition, hits mostly inhibitors; note: potency is the fitted concentration of half-maximal effect; % is set by controls: 0 for no effect and ±100 for the full control effect; nearly all actives have a fitted effect of over 55% in size
#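 DT40 Tdp1-/-;hTDP1 cells, no CPT (DMSO vehicle only), 400 cells/well; compounds pin-transferred; ≥48 hr, 37 °C; CellTiter-Glo 30 min RT dark, luminescence read.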
# TDP1 cell CPT: qHTS for Inhibitors of human tyrosyl-DNA phosphodiesterase 1 (TDP1): qHTS in cells in presence of CPT; AID 686979, 2013; chicken DT40 Tdp1-/-;hTDP1 cells + 20 nM CPT, ATP luminescence, 48 h; Potency, µM (series often up to 46.2 µM), for the others: at the top dose activity change, negative = growth inhibition, hits mostly inhibitors; 12% of 420,000 active; note: potency is the fitted concentration of half-maximal effect; % is set by controls: 0 for no effect and ±100 for the full control effect; nearly all actives have a fitted effect of over 55% in size
#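 Chicken DT40 Tdp1-/- cells complemented with human TDP1, 400 cells/well, exposed to compounds plus 20 nM camptothecin for at least 48 h at 37 C; viability read as ATP content by CellTiter-Glo luminescence.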
# IL1B secr inh: qHTS for Inhibitors of Inflammasome Signaling: IL-1-beta AlphaLISA Primary Screen | THP-1 LPS/ATP IL-1B secretion, AlphaLISA, 16 h; hits give low values | activity change, % at 57.5 µM | 4.7% of 360,000 active; in the data active = activity change below about -50%; inconclusive = mostly about -30% to -49%; note: % is set by controls: 0 for no effect and ±100 for the full control effect
#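 THP-1 cells pretreated 1 hr with compounds (up to 57.5 uM final), then stimulated with LPS (250 ng/mL final) plus ATP (1.25 mM final); secreted IL-1B measured by AlphaLISA after 16 hr, decreased signal indicating inhibition.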
# HepG2 tox: qHTS for Inhibitors of TGF-b: Cytotox Counterscreen; HepG2 CAGA-GFP viability, ATP luminescence, 18 h; Potency, µM (titrated, usually from 46.1 µM), for the others: top-dose activity change, negative = cytotoxicity, hits mostly cytotoxic; 0.76% of 410,000 active; note: potency is the fitted concentration of half-maximal effect
#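 CellTiter-Glo luminescence gave cytotoxicity after 18 hours at 37 degrees C. The cells were HepG2 CAGA-GFP in 1% FBS DMEM, stimulated with 500 pg/mL TGF-beta after compound addition. %Activity was normalised to no-cell wells (complete cell-killing) and DMSO (no toxicity), and curves were fitted and classified.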
# * marks the source's active call; other numbers are inactive results; ? = inconclusive; nt = no result shown; ! = not active in a repeat. Unless noted, calls come from the whole dose curve; as a rule, active = well fitted curve in the direction sought with a large enough effect; inconclusive = small, poorly fitted or top-dose-only effect, or another doubt; inactive = no such curve, though single readings can be large; an effect the other way counts as inactive or inconclusive.
SMILES,TGFb inhibitor,ASM inhibitor,DT40 TDP1 no CPT,TDP1 cell CPT,IL1B secr inh,HepG2 tox
c1ccc2c(C[C@@H]3CNCCN3CCC34CC5CC(CC(C5)C3)C4)cccc2c1,?,-1.8%,?,18.4µM*,10.2,-85.8%
CCCCn1nnnc1C1(C)CCC(=O)N1CC1CCCCC1 (stereo not given),nt,nt,-18.7%,-17.4%,34.2,nt
CCN(C(=O)COC(=O)/C=C/c1ccc(Cl)c(Cl)c1)c1c(N)n(Cc2ccccc2)c(=O)[nH]c1=O,0.9%,0.6%,2.06µM*,3.66µM*,16.5,-1.3%
Cc1n[nH]c(C)c1CCc1nc2c3ccccc3nc(SCC(=O)Nc3ccc(F)cc3)n2n1,?,nt,29.1µM*,18.4µM*,nt,12.6µM*
CCC(C)C(NS(=O)(=O)c1ccc(C)cc1)C(=O)NCCCN1CCOCC1 (stereo not given),-1.3%,-1.7%,?,-1.2%,0.0,4.8%
COc1cc(NC(=O)C2CCCCC2)c(OC)cc1NC(=O)c1ccccc1,3.5%,1.6%,-19.2%,-17.3%,-12.4,-12.7%
O=C(N/N=C\c1ccccc1OCc1ccccc1)c1ccco1,3.1%,-6.4%,-20.4%,-18.4%,-3.0,-2.6%
O=C(COc1ccc(F)cc1)Nc1ccc(Cl)c(-c2nc3ccccc3[nH]2)c1,nt,nt,20.6µM*,?,nt,-44.9%
COc1cccc(NC(=O)N2CCCC2)c1,3.1%,0.6%,10.0%,0.2%,1.9,14.6%
CC(C)(C)c1ccc(C(=O)NC2(C(F)(F)F)NC(=O)N(CCc3ccccc3)C2=O)cc1 (stereo not given),10µM*,nt,23.1µM*,20.6µM*,nt,20µM*
Cc1ccc(C(=O)Nc2ccccc2C(=O)O)cc1S(=O)(=O)Nc1ccccc1,-10.1%,22.4%,23.1µM*,-29.4%,10.2,0.4%
Cc1ccc(NC(=O)CSc2nnc(-c3cc4occc4n3C)n2-c2ccccc2C)c(C)c1,-3.8%,nt,18.4µM*,?,nt,-15.4%
COC(=O)[C@@H](Cc1ccccc1)NC(=O)NCCc1c[nH]c2ccccc12,?,7.9%,?,-0.7%,-97.9*,-49.6%
CSc1ccccc1NC(=O)CN(C)C(=O)c1c(C)nn(Cc2ccccc2)c1C,0.0%,0.0%,2.0%,2.9%,7.6,10.9%
Cc1cccc(-n2ccnc2SCC(=O)Nc2nnc(C)s2)c1,-11.0%,1.0%,14.6µM*,?,-11.4,-5.7%
Cc1ccc(NC(=O)CSc2n[nH]c(-c3ccc(F)cc3)n2)cc1F,11.2µM*,nt,?,?,nt,-41.5%
Cc1cc(NC(=S)NC(=O)c2ccccc2)ccc1-c1cc2ccccc2oc1=O,21.4%,-1.4%,2.91µM*,3.26µM*,8.6,17.4%
O=C1c2cccc3c(Cl)ccc(c23)C(=O)N1O,-29.6%,-2.1%,5.8µM*,?,2.3,6.4%
COc1cccc(-c2nn(C)c3sc(C(=O)NCCc4cccc(C)c4)cc23)c1,0.3%,nt,5.17µM*,10.3µM*,nt,-24.4%
O=[N+]([O-])c1cc(-c2csc(NCCc3nc4cc(Cl)c(Cl)cc4n3CCCO)n2)ccc1Cl,?,-13.3%,?,16.4µM*,?,-10.1%
CN(C(=O)COC(=O)/C=C/c1ccc(C(F)(F)F)cc1)c1c(N)n(Cc2ccccc2)c(=O)[nH]c1=O,?,-2.0%,6.51µM*,6.51µM*,-3.5,-91.3%
CCC/C=C/c1ccc(CN2C(C(C)C)C(=O)N(Cc3cn(CCC4OCCCO4)nn3)CCS2(=O)=O)cc1 (stereo not given),?,nt,?,?,?,-74.0%
COc1ccc(N2CC(NC(=O)C3CCCC3)CC2=O)cc1OC (stereo not given),-1.1%,nt,-3.0%,-12.7%,nt,0.3%
O=C(CSc1nnc2[nH]c(=O)cc(-c3ccccc3)n12)Nc1ccc(F)cc1F,-10.1%,nt,-10.6%,8.0%,nt,-14.0%
Cc1cc(Cl)ccc1OCC(=O)N(Cc1ccc(N(C)C)cc1)CC1CCCO1 (stereo not given),?,nt,25.9µM*,?,nt,-30.2%
SMILES,TGFb inhibitor,ASM inhibitor,DT40 TDP1 no CPT,TDP1 cell CPT,IL1B secr inh,HepG2 tox
CCc1nc(SC)[nH]c(=O)c1C,-7.2%,1.2%,4.5%,-3.6%,41.4,1.5%
COc1ccc(Cl)cc1C(=O)NNC(=O)c1ccncc1,26.5%,4.8%,-1.1%,1.9%,-14.1,26.2%
COc1ccc(S(=O)(=O)Nc2cccc(Cl)c2)cc1OC,0.0%,1.6%,11.3%,5.1%,-14.1,-6.6%
Cc1ccc(NS(=O)(=O)c2cc(C(=O)Nc3cccc([N+](=O)[O-])c3)ccc2C)cc1,?,?,?,?,-80.4*,-1.9%
O=C(O)CCCCCN1C(=O)/C(=C/c2ccncc2)SC1=S,-1.1%,-0.1%,23.1µM*,23.1µM*,-97.5*,-5.3%
O=C(CC(Nc1ccccc1)c1ccc(F)cc1)c1ccccc1 (stereo not given),?,-12.9%,?,?,-15.3,-0.6%
Cc1ccc(S(=O)(=O)N2CCN(C(=O)C3CCCC3)CC2)cc1C,2.6%,-2.9%,?,?,32.8,-0.7%
Clc1ccc(Cn2ncc3c(N4CCCC4)ncnc32)cc1,7.2%,-3.3%,?,-13.3%,?,4.8%
CCC(C)NC(=O)Cn1c(=O)n(Cc2ccc(C(=O)NCc3ccc(C)cc3)cc2)c(=O)c2ccccc21 (stereo not given),3.0%,nt,23.1µM*,10.3µM*,nt,-9.6%
O=C(Nc1cccc(C(F)(F)F)c1)c1cc(S(=O)(=O)N2CCCCC2)ccc1N1CCOCC1,4.8%,-7.4%,18.4µM*,23.1µM*,?,-2.2%
C=CC[C@H](c1ccc(F)cc1)N(CC(C)C)S(=O)(=O)C=C,-27.4%,nt,11.2µM*,?,nt,-15.9%
O=S(=O)(Nc1ccc(-c2nnc(SCc3ccc(Cl)cc3)o2)cc1)c1ccccc1,?,-25.0%,?,?,-78.7*,-14.5%
Cc1ccc(CSc2nc3cccnc3n2Cc2ccc(C(=O)NCc3cccs3)cc2)cc1,-7.0%,nt,-3.0%,-28.3%,nt,-19.3%
CN(Cc1ccc2nonc2c1)Cc1nc(Cc2cccc(F)c2)no1,-12.4%,-3.8%,1.4%,-4.7%,-16.2,-20.8%
COc1ccc(C)cc1NC(=O)CSc1nc2ccccc2nc1N1CC(C)OC(C)C1 (stereo not given),-0.5%,3.4%,25.9µM*,23.1µM*,5.2,-14.2%
